High-throughput results: PubChem, National Center for Advancing Translational Sciences (NCATS)
Only some compounds are listed: those with a hit (about 4.7% of all), similar ones and a draw of the others.
D1 antagonist – Antagonist of Human D 1 Dopamine Receptor: qHTS | 3.2% of 360,000 active | D(1A) dopamine receptor (Homo sapiens), P21728 | activity change, negative = inhibition, % at 10 µM | HEK293 TREx D1 cells, calcium flux, dopamine EC80; stronger effect = lower value; in the data active = activity change below about -30%; also: % is scaled to controls: 0 for no effect and ±100 for the full control effect
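Using tetracycline-induced force-coupled D1 Hek293 cells and a calcium dye, signals were followed for 180 s after compound, then for 180 s after EC80 dopamine, to detect inhibitors.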
TRHR enhancer-1 – qHTS for Small Molecule Agonists and Allosteric Enhancers of Human TRH Receptor: Primary Screen for Enhancers; TRHR cells, fluo-8 calcium fluorescence, EC20 TRH enhancement; 0.66% of 360,000 active; enhancement, % at 2 µM; Thyrotropin-releasing hormone receptor (Homo sapiens), P34981; in the data active = enhancement above about 30%; also: 0% is about no effect
Target sequence (P34981 whole entry, looked up): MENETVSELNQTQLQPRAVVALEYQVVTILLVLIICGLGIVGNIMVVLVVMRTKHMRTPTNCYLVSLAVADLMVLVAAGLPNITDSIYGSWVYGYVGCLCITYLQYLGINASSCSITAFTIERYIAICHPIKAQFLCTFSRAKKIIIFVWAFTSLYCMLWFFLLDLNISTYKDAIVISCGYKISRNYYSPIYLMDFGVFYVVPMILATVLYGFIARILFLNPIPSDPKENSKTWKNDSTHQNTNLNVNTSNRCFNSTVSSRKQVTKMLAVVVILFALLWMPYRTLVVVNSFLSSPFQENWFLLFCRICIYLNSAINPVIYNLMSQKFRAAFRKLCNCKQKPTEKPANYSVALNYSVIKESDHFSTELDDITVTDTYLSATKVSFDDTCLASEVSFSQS
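Enhancer read-out: after compound pinning and an initial kinetic agonist-mode read, an EC20 of TRH (10 nM final) was injected and fluo-8 calcium signal (Ex 480/Em 530) followed at 1 s/cycle for 100 cycles in TRHR-expressing cells.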
D1 potentiator – Potentiators of Human D1 Dopamine Receptor: qHTS | AID 504651, 2011 | potentiation, % at 10 µM | HEK293 TREx D1 cells, calcium flux, dopamine EC20 potentiation | 0.036% of 360,000 active; in the data active = potentiation above about 30%; also: 0% is about no effect
TRHR agonist-1 – qHTS for Small Molecule Agonists and Allosteric Enhancers of Human TRH Receptor: Primary Screen for Agonists | Thyrotropin-releasing hormone receptor (Homo sapiens), P34981 | TRHR cells, calcium flux fluo-8, FDSS agonist mode | activation, % at 2 µM | 0.18% of 360,000 active; in the data active = activation above about 30%; also: 0% is about no effect
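In this calcium-flux screen, cells bearing human TRHR are dye-loaded with fluo-8, baselined for 10 cycles, then exposed to library compounds; positive kinetic calcium responses during the agonist phase mark hits, with TRH as control.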
D1 agonist – Allosteric Agonists of the Human D1 Dopamine Receptor: qHTS; HEK293 T-REx D1 cells, calcium flux, agonist mode; 1% of 360,000 active; AID 504660, 2011; D(1A) dopamine receptor (Homo sapiens), P21728; activation, % at 2 µM; in the data active = activation above about 30%; also: 0% is about no effect
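Tetracycline-induced HEK293 TREx D1 cells, force-coupled to calcium signalling, were dye-loaded with a no-wash calcium kit. Compound was pin-added after a 10 s baseline. Fluorescence was read kinetically at 1 cycle/s for 180 s, with calcium rises flagged as agonism.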
TRHR enhancer-2 – qHTS for Small Molecule Agonists and Allosteric Enhancers of Human TRH Receptor: Confirmation Screen for Enhancers; shares compounds with TRHR enhancer-1; TRH receptor cell assay, enhancer confirmation qHTS; activity change, negative = inhibition, % at 46.1 µM; 970 tested, under 10 active; AID 493076, 2011;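 also: compound effect scored on response to added TRH at EC20 of 10 nM; 0% is about no effect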
TRHR agonist-2 – qHTS for Small Molecule Agonists and Allosteric Enhancers of Human TRH Receptor: Confirmation Screen for Agonists; shares compounds with TRHR enhancer-1; TRHR-expressing cells, agonist activation read-out; Potency, µM (series often up to 46.1 µM), without a hit: top-dose activation, most hits filed as activators; 8% of 970 active; also: potency is read from the fitted curve at half-maximal effect; 0% is about no effect; nearly all actives have a fitted effect of over 75% in size
Starred values were filed as active, the others as inactive; u = inconclusive; x = not tested or not shown. Unless noted, calls follow the shape of the dose curve; as a rule, active = well fitted curve in the direction sought with a large enough effect; inconclusive = small, poorly fitted or top-dose-only effect, or another doubt; inactive = no such curve, though single readings can be large; an effect the other way counts as inactive or inconclusive.

SMILES	D1 antagonist	TRHR enhancer-1	D1 potentiator	TRHR agonist-1	D1 agonist	TRHR enhancer-2	TRHR agonist-2
CC(=O)c1ccccc1OCCOc1ncnc2sccc12	1	60*	-1	1	11	1	7%
CCCOc1ccc(CNC(=O)CCCn2nc(C)c3sc4ccccc4c3c2=O)cc1	-6	1	-1	-1	-1	x	x
COc1ccccc1/C=C/C(=O)c1ccccc1	3	-4	-6	-1	1	x	x
COc1ccc(NC(=O)Cn2cc(C(=O)c3ccc(C)c(C)c3)c(=O)c3cc(OC)ccc32)cc1	3	5	-1	1	3	x	x
Cc1[nH]c2ccccc2c1/C=N/Nc1nc(Nc2ccccc2)nc(N2CCOCC2)n1	-5	55*	-2	0	0	-1	-1%
Cc1cccc(C(=O)Oc2ccccc2C(=O)N2CCOCC2)c1	6	52*	0	0	4	-1	1%
CCOc1ccccc1-c1c2cc(O)c(=O)cc-2oc2cc(O)c(O)cc12	12	1	-3	31*	53*	-15	0.73µM*
COc1ccc(C(C[N+](=O)[O-])c2c(-c3ccccc3)cc3ccccn23)cc1 (stereo not drawn)	5	54*	-1	0	7	-1	4%
O=C(N/C(=C/c1ccc(Br)cc1)C(=O)N1CCOCC1)c1ccc(Br)o1	-17	97*	-16	-1	1	-2	1%
Cc1nn(C)c(C(=O)NC(=S)Nc2ccccc2Br)c1Cl	-4	22	8	75*	2	-16	13µM*
COc1ccc2c(C#N)c3ccccn3c2c1	-16	47*	-6	10	18	-10	u
CC(=O)Nc1cc2ccccc2oc1=O	15	-6	1	0	-1	x	x
NC(=O)NCCCC(NC(=O)c1ccc(C#CC2(O)CCCCC2)cc1)C(=O)O (stereo not drawn)	-4	43*	-4	0	4	-4	-1%
CC(C)(C)c1ccc(OCCC(=O)Nc2cccc(S(=O)(=O)N3CCOCC3)c2)cc1	-7	44*	-3	1	30	5	0%
CCOc1ccc(OCc2cccc(C(=O)N3CCCCCC3)c2)cc1	-21	-5	-6	0	10	x	x
Cc1ncoc1C(=O)N1CCCC(CCC(=O)NCc2ccccc2F)C1 (stereo not drawn)	6	45*	-3	0	0	-7	1%
COc1ccccc1CCNC(=O)c1cc2c(=O)n3cccc(C)c3nc2n1C	-23	10	-2	-1	0	x	x
Cc1oc(-c2ccccc2)nc1C(=O)OCC(=O)NC(=O)NCC(C)C	-14	49*	-4	0	0	-4	-1%
CCN(C(=O)COC(=O)/C=C/c1ccccc1Cl)c1c(N)n(Cc2ccccc2)c(=O)[nH]c1=O	4	52*	2	1	1	-3	2%
COc1ccc(NC(=O)CNc2cccc(S(=O)(=O)N3CCCCCC3)c2)c([N+](=O)[O-])c1	-11	-4	x	0	17	x	x
COc1cc(/C=N/N(C)C)ccc1OC(=O)c1ccco1	-4	41*	0	0	2	3	-1%
Cc1c(C(=O)Oc2cccc3ccccc23)cnn1-c1ccccc1	-8	0	1	1	-3	x	x
COc1ccc(C(=O)Nc2cccc(OCc3cc(=O)n4c5c(sc4n3)CCCC5)c2)cc1OC	6	3	-2	0	2	x	x
Cc1c(Cl)cccc1Nc1nn2c(=O)c3ccc(C(=O)NCCc4ccccc4)cc3nc2s1	-9	4	-1	-1	5	x	x
Cc1ccc2cc(NC(=O)c3ccccc3C)ccc2n1	20	50*	6	0	2	2	1%
SMILES	D1 antagonist	TRHR enhancer-1	D1 potentiator	TRHR agonist-1	D1 agonist	TRHR enhancer-2	TRHR agonist-2
CCOC(=O)c1cc(-c2csc(-c3ccc(C(C)(C)C)cc3)n2)on1	-17	44*	-8	0	5	7	2%
COCCOc1cc2ncnc(N3CCC(C(=O)O)CC3)c2cc1OCCOC	3	43*	6	-2	2	3	-1%
CCc1ccccc1Nc1nc(N)nc(COC(=O)C2CCN(C(=O)c3ccc(F)cc3)CC2)n1	-1	2	-5	0	4	x	x
CCN(CC)CCNC(=O)c1nn(C)c2c1CS(=O)(=O)c1ccccc1-2	6	-3	-2	-1	-1	x	x
CCCC1CCC(C(=O)Nn2c(C)nc3ccccc3c2=O)CC1 (stereo not drawn)	0	45*	-4	0	-1	-1	0%
COc1cc(OC)cc(C(=O)NC(=S)N2CCCCCC2)c1	-3	3	-1	0	2	x	x
CC1CCc2c(sc(NC(=O)CCC(=O)O)c2C(=O)NC2CC2)C1 (stereo not drawn)	16	0	-2	0	4	x	x
O=C(NCc1cccc(CNC(=O)C(=O)NCC2CCCO2)c1)C(=O)NCC1CCCO1 (stereo not drawn)	-5	42*	-4	1	1	1	-1%
COc1cc2ncnc(NCc3ccco3)c2cc1OC	-4	75*	-12	-2	2	-6	4%
Cc1cccc(C(=O)N2CCc3cc(-c4nc(NC(=O)CN5CCCC5)sc4C)ccc32)c1	-2	3	-6	0	5	x	x
CC(=Nc1cccc(O)c1)c1sc2ccccc2c1O	-28	14	-7	29	68*	-2	u
N#C/C(=C/c1ccc(N2CCCCCC2)o1)c1cccc(F)c1	-4	-13	-8	1	3	x	x
CC(=O)NCCC1CCN(c2nc3nonc3nc2N(C)Cc2ccccc2)CC1	10	47*	-5	0	2	-4	0%
O=C(CSc1nnc(CNC(=O)c2c(F)cccc2F)o1)NCCc1ccccc1	11	-2	-2	0	4	x	x
Cc1ccc(S(=O)(=O)c2nnn(CC(=O)Nc3ccccc3C)c2N)cc1	8	4	3	2	17	x	x
CCn1c(CNC(=O)c2ccc(OC)cc2)nnc1SCC(=O)Nc1cccc(C)c1	-9	-1	-1	0	0	x	x
COc1ccc2c(c1)c1c(c(=O)n(-c3cccc(Cl)c3)c(=O)n1C)n2C	-2	1	0	0	-1	x	x
COc1ccc(-c2nc3ccccc3s2)cc1NC(=O)COc1cccc(C)c1	5	-9	-3	3	6	x	x
